Screening data as filed in PubChem.
Hits are enriched below; roughly 2.9% of the tested compounds scored in any of these assays.
TRPML1 blocker: inhibitors of human TRPML1 channel; Q9GZU1; TRPML1-inducible cells, Ca2+ dye fluorescence, FDSS; active compounds read low; inhibition of EC80 agonist-evoked calcium signal; activity change, negative = inhibition, % (concentration not given with the values); actives 0.02% (n = 390,000); AID 624415; in the data active means activity change below about -50%; inconclusive means between about -30% and that limit;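 further: stimulus is agonist 54-4 at its EC80 concentration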
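TRPML1-DL cells, Tet-induced overnight (~16 h, 37 °C) at 1,500 cells/well, were loaded with Ca8 no-wash dye plus quencher for 45-90 min at room temperature. Compounds were pinned during FDSS kinetic reading; agonist 54-4 at EC80 (4 uM final) then added.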
TRPML1 agonist: activates the human TRPML1 channel | TRPML1-expressing cells, Ca2+ dye fluorescence, FDSS | activation, % (no concentration beside the values) | actives 0.12% (n = 410,000) | AID 624414; in the data active means activation above about 50%; inconclusive means mostly about 30% to 49%
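Calcium fluorescence on an FDSS kinetic reader gave the read-out. Tet-induced TRPML1-DL cells were plated overnight, dye-loaded (Ca8 with quencher, 45-90 min, room temperature, dark), then read 110 s after compound addition, and again 110 s after 4uM final 54-4 (EC80).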
DRD3 antagonist: D3 dopamine receptor (human) antagonism; actives 2.5% (n = 360,000); max response, negative = inhibition, %; D3R cells, DiscoveRx beta-arrestin luminescence, antagonist mode; active compounds read low; AID 652054; in the data active means max response below about -50%; inconclusive means no clear call, values can overlap the other calls
Target sequence (P35462 whole entry, looked up): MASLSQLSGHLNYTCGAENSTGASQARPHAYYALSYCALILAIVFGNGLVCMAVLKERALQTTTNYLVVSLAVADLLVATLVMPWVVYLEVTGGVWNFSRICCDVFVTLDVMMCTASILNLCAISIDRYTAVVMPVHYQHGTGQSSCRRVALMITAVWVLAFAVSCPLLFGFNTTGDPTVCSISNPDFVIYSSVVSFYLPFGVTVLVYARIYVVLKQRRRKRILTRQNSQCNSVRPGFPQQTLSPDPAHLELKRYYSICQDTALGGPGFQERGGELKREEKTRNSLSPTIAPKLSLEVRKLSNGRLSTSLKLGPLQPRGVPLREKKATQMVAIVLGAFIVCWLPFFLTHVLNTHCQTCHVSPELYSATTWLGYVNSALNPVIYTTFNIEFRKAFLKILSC
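Cells expressing the human receptor were seeded at 1500 cells/well, incubated overnight at 37 degrees C in 5% CO2, then exposed to library compounds with dopamine controls for 90 minutes at 37 degrees C before luminescent detection.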
D3 ag: D3 dopamine receptor (human) agonism; AID 652048; max activation, %; actives 0.58% (n = 410,000); D3R DiscoveRx beta-arrestin cells, luminescence, 90 min; in the data active means max activation above about 30%
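Cells at 1500/well, incubated overnight, then treated with pinned compounds (dopamine as control) for 90 min at 37 degrees C. DiscoveRx reagent added for 30 - 60 minutes at room temperature; luminescence read.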
A number is an active result; n = inactive; u = inconclusive; x = no result given.

SMILES	TRPML1 blocker	TRPML1 agonist	DRD3 antagonist	D3 ag
COc1ccc(-n2cnnc2SCc2cnc(-c3ccccc3)s2)cc1	n	n	-56	n
CCCn1c(N2CCN(CC(=O)NCc3cccs3)CC2)nc2ccccc21	n	n	-67	n
N#CCCCCn1c(-c2cncs2)nc2ccccc21	n	n	-56.2	n
CCOC(=O)C1=C(Cn2cnc3ccccc32)NC(=O)NC1c1ccc(Cl)cc1 (stereo not given)	n	n	n	32
Fc1ccc(N2CCN(Cc3cn[nH]c3-c3ccccc3)CC2)cc1	n	n	n	n
Cc1cc(C)c(C#N)c(N2CCN(Cc3ccc4c(c3)OCO4)CC2)n1	n	n	-56.8	n
CCc1ccc(/C=C/C(=O)c2cc(Br)ccc(=O)c2O)cc1	n	n	u	n
COc1cc(/C=C/c2ccc3ccccc3n2)cc(OC)c1OC	x	n	x	x
CC(=O)Oc1ccc(C(=O)[C@H]2[C@H]3C(=O)N(c4ccccc4)C(=O)[C@H]3[C@@H]3C=CC=NN32)cc1	n	n	n	n
COc1ccc(NC(=O)CCN2C(=O)c3ccccc3C2=O)cc1	x	x	n	n
COc1ccc(CCNC(=O)c2cc3c(s2)-c2c(C)cccc2OC3)c(OC)c1	n	n	x	n
CCN1CCN(C(=S)c2ccc(Cl)cc2)CC1	n	n	-69	n
O=C(Nc1nnc(SCc2ccc(F)cc2)s1)c1cnccn1	n	n	n	n
COc1ccc2c(Sc3ccc(Cl)cc3)c(C(=O)N3CCCCC3)[nH]c2c1	n	n	x	n
CCOCCCNC(=O)C(c1ccc(Cl)cc1)N1CCC2(CC1)OCCO2 (stereo not given)	n	n	-54.9	n
O=C1NC[C@H](Cc2ccc(O)cc2)N(C[C@H]2CCCN2C[C@H](Cc2ccc(O)cc2)N2C[C@H](Cc3ccc(O)cc3)N(CCc3ccccc3)C(=O)C2=O)C1=O	n	n	-70	n
COc1cc(/C=C/C(=O)N2CCN(CC(=O)N3CCCC3)CC2)cc(OC)c1OC	x	x	x	n
CCc1ccc(S(=O)(=O)NCCc2csc3nc(-c4ccccc4)nn23)s1	n	n	x	n
Cc1ccc(-n2nc3c(N4CCC(C(=O)NCCC(C)C)CC4)nnc(C)c3c2C)cc1	n	n	x	n
Cc1cc2c(cc1C)N[C@]1(C[C@H]3CCCC(=O)N4CC[C@@H](C1)[C@@H]34)C(=NC1CCCCC1)N2	x	n	x	x
COc1ccccc1N1CCN(S(=O)(=O)c2ccc(-c3ccno3)cc2OC)CC1	n	n	x	n
COc1cc(OC)nc(Nc2nc(C(N)c3ccccc3)cs2)n1 (stereo not given)	x	n	n	n
Cc1ccc(NC(=O)C[n+]2ccccc2)cc1[N+](=O)[O-]	n	n	-59.4	n
N#CCSc1nc(-c2ccccc2)nc2ccccc12	n	n	n	n
CCN(CC)CCNC(=O)CCCCn1c(=S)[nH]c2c([nH]c3ccc(OC)cc32)c1=O	n	n	-56	n
SMILES	TRPML1 blocker	TRPML1 agonist	DRD3 antagonist	D3 ag
CC1=CC(=O)C(C(C)C)=C/C1=N/OS(=O)(=O)c1ccccc1	n	50.2	-78.7	n
COc1ccc(CCNC(=O)CC2SC(=NCc3ccccc3OC)NC2=O)cc1 (stereo not given)	n	n	n	n
NC(=O)c1ccccc1OCC(=O)NS(=O)(=O)c1ccccc1	n	n	-65	n
CCc1nn(Cc2c(C)cc(C)cc2C)c(=O)c2cc3cc(C)ccc3n12	n	n	x	n
O=C(Cc1cccc([N+](=O)[O-])c1)Nc1cccc(C(=O)N2CCOCC2)c1	n	n	-51.0	n
CCN(CC)CCCNc1oc(-c2ccc(OC)c(OC)c2)nc1C#N	n	n	n	n
O=C(NCCc1ccc(Cl)cc1)c1ncn[nH]1	n	n	n	n
COc1ccc(C(CNC(=O)C(C)Oc2ccc(Br)cc2)N2CCCCC2)cc1 (stereo not given)	n	n	-92.2	n
O=C(/C=C/c1ccc(Cl)cc1)NC(=S)Nc1ccc(CN2CCOCC2)cc1	n	n	-65	n
Cc1cccc(Nc2nn3c(=O)c4ccccc4nc3s2)c1	n	n	n	n
O=c1c(O)c(-c2cccs2)oc2ccccc12	n	55	u	n
Cc1ccn2c(Nc3ccccc3)c(-c3ccccn3)nc2c1	n	n	-73.8	n
c1ccc(Cn2c(-c3cncs3)nc3ccccc32)cc1	n	n	n	n
CCOc1ccc(-n2nc3ccc(NC(=O)c4ccc(-c5cccc(Cl)c5)o4)cc3n2)cc1	n	n	x	n
CC1CC(C)CN(S(=O)(=O)c2ccc3c(c2)CC(C)N3C(=O)C2CC2)C1 (stereo not given)	n	n	-109.5	n
CC1(C)CC(=O)c2cc(OCC(=O)N3CCCCCC3)ccc2O1	n	n	-71.0	n
Cc1cccc(OCCN2CCOCC2)c1C	n	n	n	54
CCCC(CCC)C(=O)O	n	n	n	n
O=C(NCc1cccnc1)/C(=C/c1ccc([N+](=O)[O-])cc1)NC(=O)c1ccccc1	n	n	n	31.5
O=C(Cn1cnc2ccccc21)N/N=C/c1cccs1	n	n	n	n
C(=C\c1ccccc1)/CN1CCN(C(c2ccccc2)c2nnnn2C2CCCCC2)CC1 (stereo not given)	x	n	-91	n
CCOc1ccccc1Nc1nc(-c2cccc(Cl)c2)c2c(n1)-c1ccccc1OC2	n	n	x	n
OCCCN1CCN(CCCOc2ccccc2-c2ccccc2)CC1	n	n	u	n
COc1ccc(/C=N/c2oc(-c3ccccc3)cc2C#N)cc1OC	n	n	-52	n
COc1ccccc1CN1CCN(C(CC(C)C)c2nnnn2Cc2cccs2)CC1 (stereo not given)	n	n	-63	n
SMILES	TRPML1 blocker	TRPML1 agonist	DRD3 antagonist	D3 ag
COc1ccc(C(c2nnnn2Cc2ccccc2)N2CCN(C/C=C/c3ccccc3)CC2)cc1 (stereo not given)	x	n	-96	n
COc1ccc(/C=N/Nc2cc(C)nc(N3CCOCC3)n2)cc1	n	n	n	32
CCOC(=O)C1=C(Cn2cnc3ccccc32)NC(=O)NC1c1ccc(OC)cc1 (stereo not given)	n	n	n	n
COCCCNC(=S)Nc1cc(C)c(C)cc1C	n	n	n	n
COc1ccc(NC(=O)C2CCCN(S(=O)(=O)c3ccc4c(c3)CCCC(=O)N4)C2)cc1OC (stereo not given)	n	n	x	n
Cc1ccc(-c2nc3ccccc3c(=O)n2NC(=O)c2cccs2)cc1	n	n	-51.0	n
COCOc1cccc(CN2CCC(C)(Oc3cccc(C#N)c3)C2)c1 (stereo not given)	x	n	-50	n
